This passage reports Potency results from PubChem BioAssay AID1345083 (National Center for Advancing Translational Sciences (NCATS), 2018).

About 6,200 (6.6%) of roughly 94,000 compounds were called active. Inconclusive results (about 31%) are left out. Calls follow the shape of the dose curve; as a rule, active = well fitted inhibition curve with a large enough effect; inconclusive = small, poorly fitted or top-dose-only effect; inactive = flat fitted curve, though single readings scatter. Shown is part of a subset that was picked to be rich in actives. Where a call stands in place of a potency, no number is given.
Potency is read from the fitted curve at half-maximal effect.

The test in a line: Cytotoxic Profiling in HEK 293 Cell Line of Diverse Libraries Using Quantitative High-Throughput Screening. Also: nearly all actives have a fitted effect of over 60% in size. The conditions noted are these: HEK 293 viability, ATP luminescence (CellTiter-Glo), 48-72 h; series mostly up to 115 µM. The method, boiled down: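 Read-out: CellTiter-Glo ATP luminescence. Cells: HEK 293, 250 cells/well. Exposure: 48 or 72 hr, 37 degree Celsius.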
For orientation: In ATP-based viability assays light output follows the ATP content of the culture.
In the case of `O=C(NCCc1ccccc1)C1CCCN1C(=O)c1cccc(-c2ccccn2)c1` (configuration not stated), the Potency entry was “inactive”.

As to `COc1ccccc1-n1c(=O)c(C(=O)N2CCN([S+](=O)([O-])c3cccs3)CC2)nc2cccnc21`, the Potency entry was “inactive”.

With `COCC(=O)N(C1CCOCC1)C1CCN(C(=O)c2cccc(OC)c2)CC1`, the Potency entry was “inactive”.

Consider `CN1CCC(N2CCC[C@H]2c2nc(-c3ccc(OC4CCCCC4)nc3)no2)CC1`, for which the Potency is 28.2 µM (active).

As for `Cc1cnc(C(=O)NC2CC(c3nnc(CO)n3C3CC3)C2)[nH]1` (configuration not stated), the Potency result is “inactive”.

With `O=C(CCn1ccn2nc3c(c2c1=O)CCCC3)Nc1ccc(F)cc1Cl`, the Potency entry was “inactive”.

As for `c1ccc2c(c1)CNC1(CCN(Cc3cccc4ccccc34)CC1)CO2`, the Potency is 79.4 µM (active).

For `C1CCC(COCCc2noc(C3CNC3)n2)C1`, the Potency is 6.31 µM (active).

As for `COC(=O)[C@@H]1C[C@@H](NC(=O)c2ccc(-c3nnn(C)n3)cc2)CN1C`, the Potency result was “inactive”.

Turning to `COc1ccc(CCC(=O)N2CCCC(n3c(C)cnc3C3CCOCC3)C2)cc1` (configuration not stated), the Potency entry is “inactive”.

Regarding `COc1ccc(C(=O)NCC23CCC=C2N(C)C(=O)CC3)cc1OC` (configuration not stated), the Potency entry is “inactive”.

Take `O=C(NCc1ccc2c(c1)OCO2)C1CN(C2CCCCC2)C(=O)N1` (configuration not stated): the Potency result was “inactive”.

`Fc1ccccc1-c1n[nH]c2c1CN(Cc1cccc3c1OCO3)CC2`: the Potency is 44.7 µM (active).

`CN1C[C@H](NS(C)(=O)=O)CCC[C@@H](C(=O)N(C)Cc2cccnc2)CC1=O`: the Potency entry was “inactive”.

For the molecule `COCCN1C(=O)[C@@H]2C[C@@H](CN2C(=O)Nc2ccccc2)Oc2ccccc21`, the Potency result was “inactive”.

For `O=C(CCn1cccn1)N[C@@H]1CN(Cc2ccccc2)C[C@H]1CO`, the Potency result was “inactive”.

As to `COc1cccc(CN2CCN(c3ncccc3Cl)CC2CCO)c1` (configuration not stated), the Potency result was “inactive”.

`O=C(Nc1ccc(Oc2ccccc2)cc1)O[C@@H]1CO[C@H]2[C@@H]1OC[C@@H]2NS(=O)(=O)c1cccs1`: the Potency is 39.8 µM (active).

As for `CC(C)CN1C(=O)COC[C@@H]1[C@H](O)c1ccc(NC(=O)Cc2ccccc2)cc1`, the Potency result is “inactive”.

For `O=C(C1NCCc2[nH]cnc21)N1CCc2nnc(-c3ccccc3)n2CC1` (configuration not stated), the Potency result was “inactive”.

Take `C[S+](=O)([O-])N1CC2(Cc3ccccc31)CN(C(=O)C1CC1)C2`: the Potency result was “inactive”.

Regarding `O=C(NC1CC1)c1ccc(CC2CCN(C(=O)c3ccccn3)CC2)cc1`, the Potency entry is “inactive”.

Regarding `CC(C)CC(=O)N1CCN(c2nnc3ccccn23)CC1`, the Potency result was “inactive”.

On to `COCCCNC(=O)N1CCC(Cc2noc(-c3ccncc3)n2)C1` (configuration not stated), for which the Potency result was “inactive”.

Regarding `CN1CCCN(C(=O)c2ccccc2)c2ccccc21`, the Potency entry is “inactive”.

Turning to `CCCS(=O)(=O)N1CCC(Nc2nccnc2OCC)CC1`, the Potency result was “inactive”.

Regarding `O=C1CC2(CCN(C(=O)c3ccccc3)C2)Nc2ccccc2N1` (configuration not stated), the Potency entry is “inactive”.

Regarding `O=C(c1ccc2c(c1)[nH]c(=O)n2C1CCC(O)CC1)N1CCc2ccccc2C1` (configuration not stated), the Potency entry is “inactive”.

In the case of `CCN(CC)c1ncccc1CNC(=O)Nc1ccc2c(c1)OCO2`, the Potency entry was “inactive”.

In the case of `COc1ccc(-c2cccc(C(=O)NC3CC3)c2)nn1`, the Potency entry was “inactive”.

As for `C[C@H](C(=O)N1Cc2ccccc2CC2(CCN(Cc3ccncc3)CC2)C1)c1ccccc1`, the Potency is 50.1 µM (active).

For the molecule `CCCN1CCN(C(=O)C2CCCN(c3cnn(Cc4ccccc4)c(=O)c3)C2)CC1` (configuration not stated), the Potency result is “inactive”.

Take `CCS(=O)(=O)N1CC(F)(F)C[C@H]1c1nc(C2CC2)no1`: the Potency entry was “inactive”.

Regarding `C=CCN1CCC2(CCC1=O)CN(Cc1ncc[nH]1)CCN2C` (configuration not stated), the Potency entry is “inactive”.

For `Cc1nc(N2CCC(NC(=O)c3cnccn3)CC2)cc(C(F)(F)F)n1`, the Potency entry was “inactive”.

For `O=C(Cc1ccc(F)cc1)N1CCOCC2(CN(Cc3ccccc3)C2)C1`, the Potency was 39.8 µM (active).

In the case of `O=C1CCCCC(CNC(=O)c2cccc(F)c2)N1` (configuration not stated), the Potency result was “inactive”.

In the case of `O=C(CC1Cc2ccccc2C1)N1CCN(CCO)CC(O)C1` (configuration not stated), the Potency entry is “inactive”.

For the molecule `Cc1nc(-c2cn(C3CCCN(C(=O)c4cc(F)ccc4F)C3)nn2)no1` (configuration not stated), the Potency result is “inactive”.

Regarding `COCCNC(=O)[C@H]1C[C@H](Oc2cccnc2)CN1C(=O)NC1CCCCC1`, the Potency result was “inactive”.

Turning to `c1cnc2nc(C3CCCCN3)[nH]c2c1` (configuration not stated), the Potency result was “inactive”.

On to `COc1ccc(C(=O)N2CCCN(C(=O)C3CC3)C(c3ccccc3)CC(=O)NCC2)cn1` (configuration not stated), for which the Potency result is “inactive”.

As to `c1ccc2sc(C3CCCN(Cc4cc5n(n4)CCNC5)C3)nc2c1` (configuration not stated), the Potency entry was “inactive”.

For the molecule `COc1ccc(-c2nnc3n2CCN([S+](C)(=O)[O-])C3)cc1`, the Potency result was “inactive”.

Regarding `COc1ccc(N2CC(c3noc(-c4ccc(C(C)(C)C)cc4)n3)CC2=O)cc1` (configuration not stated), the Potency was 44.7 µM (active).

Consider `CC[C@H]1CN(S(C)(=O)=O)CC[C@H]1CC(=O)NCc1cccc2ccccc12`, for which the Potency entry was “inactive”.

Regarding `CC(=O)Nc1ccc(S(=O)(=O)N[C@H]2CO[C@H]3[C@@H]2OC[C@@H]3n2nnnc2Oc2ccccc2)cc1`, the Potency entry is “inactive”.

Take `Cc1noc(C)c1[S+](=O)([O-])N1CCC(C(=O)N2CCC(c3nc4ncccc4[nH]3)CC2)CC1`: the Potency entry was “inactive”.

Take `Cc1ccc(CN[C@@H]2CO[C@H](CNC(=O)N3CCOCC3)[C@H]2O)cc1`: the Potency entry is “inactive”.

Regarding `O=C(C[C@@H]1CCNC[C@@H]1Cc1cc(CSc2ccccc2)on1)NCc1ccc2c(c1)OCO2`, the Potency is 35.5 µM (active).

`COc1ccc(C(=O)Nc2cc(-c3ccccn3)nn2-c2ccccc2)cc1`: the Potency entry was “inactive”.

Take `COc1ccc(-c2ccc(C(=O)N3CCN(C(=O)c4cccc(Cl)c4)CC3)cc2)nn1`: the Potency result was “inactive”.

Turning to `Cc1cc(C)n(CC(=O)N2CCCC3(C2)Nc2cccnc2NC3=NC2CCCC2)n1` (configuration not stated), the Potency result is “inactive”.

On to `CCC(C)NC(=O)Cc1csc2nc(C)c(-c3cc(C)n(-c4ccc(C(C)C)cc4)n3)c(=O)n12` (configuration not stated), for which the Potency entry was “inactive”.

On to `Cc1ccccc1S(=O)(=O)N1CCCC(CCC(=O)NCC2CCCCC2)C1` (configuration not stated), for which the Potency was 39.8 µM (active).

Take `Cc1ccc(-c2cccc(CN3CCCC(NC(=O)c4ccc(C(F)(F)F)cc4)C3)c2)cc1Cl` (configuration not stated): the Potency entry was “inactive”.

For `O=C1CC(c2nc(-c3ccc4nc[nH]c4c3)no2)CN1Cc1ccncc1` (configuration not stated), the Potency entry is “inactive”.

With `CNC(=O)[C@@H](Cc1ccccc1)N1CCC[C@H]1C(=O)N1CCC1`, the Potency result is “inactive”.

With `COC[C@H]1CCCN1Cc1nc(C2(O)CCN(CC3CCCCC3)CC2)cs1`, the Potency entry is “inactive”.

For `CCC(=O)N1CCC(c2nc(C3CCOCC3)no2)C1` (configuration not stated), the Potency entry is “inactive”.

Take `O=C(N[C@@H]1CN(C(=O)c2ccc3nc[nH]c3c2)CC[C@@H]1CO)C1CC1`: the Potency result is “inactive”.

`O=C(NC1CCCN(c2ccc3nnc(C4CC4)n3n2)C1)c1ccc(Cl)nc1` (configuration not stated): the Potency result was “inactive”.
